Assay [1] is described as follows: qHTS assay to identify small molecule agonists of the peroxisome proliferator-activated receptor delta (PPARd) signaling pathway - cell viability counter screen (AID 743211). Note: nearly all actives have a fitted effect of over 55% in size. The essentials: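 Following 5 h plating at 37 C and 5% CO2, PPARd UAS-bla HEK293H cells took up test compounds for 17 h. Viability was quantified by luminescence 30 min after CellTiter-Glo addition at room temperature.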

Assay [2] addresses Peroxisome proliferator-activated receptor delta (Homo sapiens) (UniProt Q03181). In words: qHTS assay to identify small molecule agonists of the peroxisome proliferator-activated receptor delta (PPARd) signaling pathway (AID 743212; calls by dose curve). The essentials: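 Steps: seed PPARd-bla HEK293H cells; incubate 5 h, 37 C, 5% CO2; add compounds in DMSO; incubate, 37 C; add LiveBLAzer B/G FRET substrate; hold 2 h at room temperature; measure fluorescence.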
(In general: In qHTS, concentration-response curves come from the screen itself.)

Assay [3] can be described thus: qHTS assay to identify small molecule antagonists of the peroxisome proliferator-activated receptor delta (PPARd) signaling pathway - cell viability counter screen (AID 743213). Note: nearly all actives have a fitted effect of over 50% in size. The procedure, abridged:
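Luminescence from CellTiter-Glo, added after the bla read and incubated 30 min at room temperature, gives viability of HEK293H PPARd-bla cells exposed to compounds for 17 h at 37 C with 300 nM L165041.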

Assay [4] concerns the target Peroxisome proliferator-activated receptor delta (Homo sapiens) (UniProt Q03181). In words: qHTS assay to identify small molecule antagonists of the peroxisome proliferator-activated receptor delta (PPARd) signaling pathway (AID 743215; active = well fitted inhibition curve with a large enough effect in the signal ratio in the repeat runs, not every such curve was filed as active; the % refers to the signal ratio;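 note: cells stimulated with agonist L165041 at 300 nM final during compound exposure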; note: potency is the fitted concentration of half-maximal effect). The procedure, abridged:
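Cells: HEK293H with a UAS-driven beta-lactamase reporter responsive to PPARd. Compounds were co-added with L165041 (300 nM, final) and incubated 17 h at 37 C before a 2 h room-temperature FRET substrate step and fluorescence reading.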

Assay [5] has as its target Bile acid receptor (Homo sapiens) (UniProt Q96RI1). Briefly: qHTS assay to identify small molecule antagonists of the farnesoid-X-receptor (FXR) signaling pathway (AID 743217; active = well fitted inhibition curve with a large enough effect in the signal ratio in the repeat runs, not every such curve was filed as active; the % refers to the signal ratio). The essentials:
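Cells carrying a UAS-driven beta-lactamase reporter (GeneBLAzer FXR-UAS-bla HEK 293T) were plated and rested 5 h at 37 °C. Compounds in DMSO were added alongside chenodeoxycholic acid agonist at 50 uM final and left 16 h at 37 °C before FRET substrate readout.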

The nature of assay [6]: qHTS assay to identify small molecule agonists of the farnesoid-X-receptor (FXR) signaling pathway - cell viability counter screen (AID 743218). Note: nearly all actives have a fitted effect of over 45% in size. The essentials: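 Cells were seeded, left 5 h at 37 C and 5% CO2, then dosed with compound in DMSO for 16 h. After the beta-lactamase FRET read, CellTiter-Glo was added and luminescence measured 30 min later.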
Assay [7] has as its target Bile acid receptor (Homo sapiens) (UniProt Q96RI1). Briefly: qHTS assay to identify small molecule agonists of the farnesoid-X-receptor (FXR) signaling pathway (AID 743220; active = well fitted activation curve with a large enough effect in the signal ratio in the repeat runs, not every such curve was filed as active; the % refers to the signal ratio). The essentials: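 FXR-UAS-bla HEK 293T cells carrying a UAS-driven beta-lactamase reporter were plated for 5 h at 37C/5% CO2, then exposed to DMSO-dissolved Tox21 10K compounds for 16 h at 37C. A LiveBLAzer B/G FRET substrate was loaded for 2 h at room temperature before fluorescence reading.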

Assay [8] in a line: qHTS assay to identify small molecule antagonists of the farnesoid-X-receptor (FXR) signaling pathway - cell viability counter screen (AID 743221; active = well fitted cell-killing curve with a large enough effect in the repeat runs, not every such curve was filed as active; note: nearly all actives have a fitted effect of over 50% in size). The essentials:
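Compound effects on cell number were measured as CellTiter-Glo luminescence in HEK 293T cells expressing FXR-UAS-bla, after 16 h at 37 C with 50 uM CDCA (final).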

Assay [9] can be described thus: qHTS assay to identify small molecule agonists of the vitamin D receptor (VDR) signaling pathway - cell viability counter screen (AID 743224). Note: series mostly up to about 63 µM; nearly all actives have a fitted effect of over 50% in size. The essentials: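 Cells: VDR-bla, 2,000/well, settled 4 h. Treatment: compounds in DMSO, 16 h, 37C/5% CO2. Readout: CellTiter-Glo luminescence after 30 min RT.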
Assay [10] in a line: qHTS assay to identify small molecule antagonists of the vitamin D receptor (VDR) signaling pathway - cell viability counter screen (AID 743225). Note: nearly all actives have a fitted effect of over 50% in size. The essentials: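 In this counter screen, VDR-bla HEK 293T cells receive test compound plus 3 nM final calcitriol for 16 h at 37C. Room-temperature steps of 2 h with the beta-lactamase substrate, then 30 min with CellTiter-Glo, precede the luminescence read.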

The nature of assay [11]: qHTS assay to identify small molecule agonists of the NFkB signaling pathway (AID 1159509; active = well fitted curve in the direction sought with a large enough effect in the signal ratio in the repeat runs, not every such curve was filed as active; the % refers to the signal ratio; note: series mostly up to about 61 µM). The procedure, abridged: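 Beta-lactamase reporter assay run in quantitative high-throughput format on an NF-kB-responsive ME-180 line, with 5 hr compound treatment and a FRET-based blue/green fluorescence readout.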
A short description of assay [12]: qHTS assay to identify small molecule agonists of the NFkB signaling pathway - cell viability counter screen (AID 1159515; calls by dose curve; note: series mostly up to about 61 µM; nearly all actives have a fitted effect of over 55% in size). The procedure, abridged: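 Cells are seeded (2,000 NFkB-bla ME-180 per well), rested overnight, and dosed with DMSO-dissolved compounds for 5 hr at 37 C. Viability is then read by CellTiter-Glo luminescence after 30 min at room temperature.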

Assay [13] is described as follows: qHTS assay to identify small molecule agonists of the endoplasmic reticulum stress response signaling pathway (AID 1159516; active = well fitted activation curve with a large enough effect in the signal ratio in the repeat runs, not every such curve was filed as active; the % refers to the signal ratio). The essentials: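 Cells are seeded at 1,500 per well and incubated overnight. Compounds in DMSO are added for 5 hr at 37 C, then beta-lactamase FRET substrate for 2 hr at room temperature, and fluorescence at 460 and 530 nm is measured.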

Assay [14] is described as follows: qHTS assay to identify small molecule antagonists of the retinoid-related orphan receptor gamma (ROR-gamma) signaling pathway - cell viability counter screen (AID 1159520). Note: nearly all actives have a fitted effect of over 50% in size. The essentials: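 Cytotoxicity was read from cellular ATP (CellTiter-Glo luminescence) after 16 hr at 37 C with 1 uM doxycycline induction. The inducer was added 2 hr after compound transfer to Tet-on ROR gamma CHO cells.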

The nature of assay [15]: qHTS assay to identify small molecule agonists of the AP-1 signaling pathway - cell viability counter screen (AID 1159525; calls by dose curve; note: nearly all actives have a fitted effect of over 55% in size). The procedure, abridged: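 Intracellular ATP by Cell Titer Glo luminescence (30 min, RT) in the same ME-180 AP-1-bla wells after the 5 h compound exposure at 37 °C. Normalised to tetra n-octyl ammonium bromide and DMSO controls.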
A short description of assay [16]: qHTS assay to identify small molecule agonists of the AP-1 signaling pathway (AID 1159526; calls by dose curve).
In assay [17] the target is Vitamin D3 receptor (Homo sapiens) (UniProt P11473). In words: qHTS assay to identify small molecule antagonists of the vitamin D receptor (VDR) signaling pathway (AID 743223; active = well fitted inhibition curve with a large enough effect in the signal ratio in the repeat runs, not every such curve was filed as active; the % refers to the signal ratio). The procedure, abridged:
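Beta-lactamase activity in VDR-bla cells is measured by FRET substrate fluorescence (2 h, room temperature) after cells spend 16 h at 37C with test compound and 3 nM final 1alpha,25-dihydroxyvitamin D3.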

Assay [18] concerns the target Nuclear receptor ROR-gamma (Homo sapiens) (UniProt P51449). Briefly: qHTS assay to identify small molecule antagonists of the retinoid-related orphan receptor gamma (ROR-gamma) signaling pathway (AID 1159521). The procedure, abridged: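 Screening format: cell-based luciferase reporter in CHO cells with doxycycline-inducible RORγ. Compound pre-exposure lasts 2 h, doxycycline is 1 uM final, induction runs 16 h at 37 C, and ONE-Glo luminescence is read.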

Assay [19] has as its target Vitamin D3 receptor (Homo sapiens) (UniProt P11473). In words: qHTS assay to identify small molecule agonists of the vitamin D receptor (VDR) signaling pathway (AID 743222; calls by dose curve). The essentials:
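Cells carrying a VDR-driven beta-lactamase reporter are seeded at 2,000 per well and rested 4 h. Compounds in DMSO are added for 16 h at 37C, and FRET substrate fluorescence is measured after 2 h at room temperature.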

Drawing on PubChem BioAssay (Tox21), this text covers Potency and outcome for 10 compounds.

Molecules are shown by their SMILES. Inconclusive results are not listed. Values without a mark were called inactive. The source made the active and inactive calls. Unless noted, calls come from the whole dose curve; as a rule, active = well fitted curve in the direction sought with a large enough effect in the repeat runs; inconclusive = weak or mixed curves; inactive = no such curve, though single readings can be large; an effect the other way counts as inactive or inconclusive.

Sequence of Peroxisome proliferator-activated receptor delta (Homo sapiens) (Q03181 whole entry, looked up): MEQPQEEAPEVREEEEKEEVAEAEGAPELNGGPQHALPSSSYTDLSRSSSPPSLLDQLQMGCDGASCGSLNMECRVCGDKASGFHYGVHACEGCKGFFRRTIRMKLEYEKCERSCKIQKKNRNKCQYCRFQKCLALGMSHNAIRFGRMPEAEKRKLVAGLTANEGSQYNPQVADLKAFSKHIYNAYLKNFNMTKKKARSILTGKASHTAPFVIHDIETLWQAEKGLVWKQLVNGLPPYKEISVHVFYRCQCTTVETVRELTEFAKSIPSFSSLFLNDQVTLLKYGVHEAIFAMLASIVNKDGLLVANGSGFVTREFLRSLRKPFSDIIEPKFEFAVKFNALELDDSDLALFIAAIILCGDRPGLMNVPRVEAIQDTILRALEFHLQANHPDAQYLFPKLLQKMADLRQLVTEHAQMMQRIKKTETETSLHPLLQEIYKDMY
Sequence of Vitamin D3 receptor (Homo sapiens) (P11473 whole entry, looked up): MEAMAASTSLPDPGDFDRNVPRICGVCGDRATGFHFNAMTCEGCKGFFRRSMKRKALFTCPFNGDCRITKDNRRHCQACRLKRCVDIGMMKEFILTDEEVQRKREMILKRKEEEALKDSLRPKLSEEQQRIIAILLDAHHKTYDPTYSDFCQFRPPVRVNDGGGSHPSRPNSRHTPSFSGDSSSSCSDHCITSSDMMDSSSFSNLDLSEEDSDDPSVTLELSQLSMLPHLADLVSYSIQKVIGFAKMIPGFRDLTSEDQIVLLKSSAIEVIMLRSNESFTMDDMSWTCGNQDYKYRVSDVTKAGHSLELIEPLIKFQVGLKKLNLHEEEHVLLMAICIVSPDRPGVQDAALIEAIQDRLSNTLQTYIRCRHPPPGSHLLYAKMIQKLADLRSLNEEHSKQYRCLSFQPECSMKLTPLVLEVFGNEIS
Sequence of Bile acid receptor (Homo sapiens) (Q96RI1 whole entry, looked up): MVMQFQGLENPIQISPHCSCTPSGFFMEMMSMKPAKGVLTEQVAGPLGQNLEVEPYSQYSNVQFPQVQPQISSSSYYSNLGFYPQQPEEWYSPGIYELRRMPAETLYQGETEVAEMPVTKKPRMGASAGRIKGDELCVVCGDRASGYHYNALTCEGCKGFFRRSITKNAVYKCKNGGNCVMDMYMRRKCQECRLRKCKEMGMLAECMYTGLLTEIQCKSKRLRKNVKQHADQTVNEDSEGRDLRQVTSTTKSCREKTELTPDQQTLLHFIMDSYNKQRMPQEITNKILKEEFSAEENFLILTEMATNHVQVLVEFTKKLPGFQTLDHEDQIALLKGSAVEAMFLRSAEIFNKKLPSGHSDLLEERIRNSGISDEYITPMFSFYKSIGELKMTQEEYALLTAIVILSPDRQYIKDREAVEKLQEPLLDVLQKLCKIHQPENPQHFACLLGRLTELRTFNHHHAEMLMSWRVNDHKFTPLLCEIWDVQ

Consider `C=CC(=O)NC(C)C`, for which the Potency entry in assay [1], in [3], in [4], in assay [6], in [7] and in assay [8] was “inactive” each time. In addition, the Potency entry in assay [9], in assay [10], in assay [12], in assay [13], in assay [14] and in [15] was “inactive” in each case. The result in assay [2], in assay [5], in assay [11] and in assay [16] was inactive.

As for `CC(C)C1CCC(C(=O)N[C@H](Cc2ccccc2)C(=O)O)CC1` (some centres not stated), the Potency result in assay [1], in [6], in assay [8], in assay [9], in [10] and in [12] was “inactive” in each case. The Potency result in [13], in assay [14], in [18] and in assay [15] was “inactive” in each case. Besides, the compound was classed as inactive in [17], in assay [11] and in [16].

Consider `Cc1ccc(N(CCO)CCO)cc1`, for which the Potency result in assay [1], in assay [3], in assay [6], in assay [8], in assay [9] and in assay [10] was “inactive” throughout. For the same compound, the Potency entry in [12], in assay [13], in [14] and in [15] was “inactive” in each case. Moreover, the call in [2], in assay [5], in assay [19], in assay [11] and in assay [16] was inactive.

For the compound `O=C(NS(=O)(=O)/C=C/c1ccccc1)c1ccc(F)cc1Cl`, the compound was called inactive in [2], in [11] and in assay [16]. The Potency result in assay [3], in assay [4], in [6], in [8], in assay [9] and in [10] was “inactive” each time. The Potency entry in assay [12], in assay [13], in assay [14], in assay [18] and in [15] was “inactive” each time.

For `COc1ccc(/C=C/C(=O)c2ccc(OC)cc2OC)cc1`, the Potency entry in assay [1], in assay [6], in [7], in assay [8], in assay [9] and in [10] was “inactive” throughout. In addition, the Potency entry in assay [12], in [13], in assay [14], in assay [18] and in [15] was “inactive” each time. Further, the compound was classed as inactive in assay [2] and in assay [11]. In addition, the Potency in assay [4] is 11.9 µM (active).

With `Nc1ccn([C@H]2CS[C@@H](CO)O2)c(=O)n1`, the Potency entry in assay [1], in [3], in [6], in assay [8], in [12] and in [13] was “inactive” in each case. The Potency result in [14], in assay [18] and in assay [15] was “inactive” each time. Besides, the compound was called inactive in [11] and in assay [16].

For `CC[C@@H](CO)NCCN[C@@H](CC)CO`, the compound was called inactive in [2], in [11] and in assay [16]. For the same compound, the Potency result in assay [6], in assay [8], in [10], in [12], in assay [13] and in assay [14] was “inactive” each time. Moreover, the Potency result in assay [18] and in assay [15] was “inactive” in each case.

`CC(C)(C)C1(CCc2ccc(Cl)cc2)CO1` (configuration not stated): the Potency entry in [1], in assay [3], in assay [6], in assay [7], in [8] and in assay [9] was “inactive” in each case. Moreover, the Potency result in assay [10], in [12], in [13], in assay [14], in [18] and in [15] was “inactive” in each case. Besides, the compound was called inactive in assay [2], in [5], in assay [19], in assay [17] and in assay [11].

For `O=c1[nH]c2cc(C(F)(F)F)c(N3CCOCC3)cc2n(CP(=O)(O)O)c1=O`, the result in assay [2], in [5], in assay [11] and in assay [16] was inactive. Further, the Potency entry in [3], in [6], in assay [7], in [8], in assay [9] and in assay [10] was “inactive” throughout. The Potency entry in [12], in [13], in assay [14], in [18] and in [15] was “inactive” throughout.

As for `C[C@H](CS)C(=O)N1CCC[C@H]1C(=O)O`, the Potency entry in assay [1], in [3], in assay [6], in assay [8], in assay [12] and in assay [13] was “inactive” each time. Also, the Potency result in [14], in assay [18] and in assay [15] was “inactive” each time. The call in [11] and in assay [16] was inactive.
